# From PubChem BioAssay
# The list is not random: actives were taken first. Their share in the collection is about 0.9%.
# RXFP1 ag: agonists of human relaxin receptor RXFP1; Q9HBX9; HEK293T-RXFP1 cAMP TR-FRET, 30 min; response scale: percent of porcine relaxin response, buffer zero; Potency, µM (top dose mostly 57.5 µM), actives largely listed as activators; 370,000 tested, 0.3% active; active = well fitted activation curve with a large enough effect; inconclusive = small, poorly fitted or top-dose-only effect; also: nearly all actives have a fitted effect of over 60% in size
# Target sequence (Q9HBX9 whole entry, looked up): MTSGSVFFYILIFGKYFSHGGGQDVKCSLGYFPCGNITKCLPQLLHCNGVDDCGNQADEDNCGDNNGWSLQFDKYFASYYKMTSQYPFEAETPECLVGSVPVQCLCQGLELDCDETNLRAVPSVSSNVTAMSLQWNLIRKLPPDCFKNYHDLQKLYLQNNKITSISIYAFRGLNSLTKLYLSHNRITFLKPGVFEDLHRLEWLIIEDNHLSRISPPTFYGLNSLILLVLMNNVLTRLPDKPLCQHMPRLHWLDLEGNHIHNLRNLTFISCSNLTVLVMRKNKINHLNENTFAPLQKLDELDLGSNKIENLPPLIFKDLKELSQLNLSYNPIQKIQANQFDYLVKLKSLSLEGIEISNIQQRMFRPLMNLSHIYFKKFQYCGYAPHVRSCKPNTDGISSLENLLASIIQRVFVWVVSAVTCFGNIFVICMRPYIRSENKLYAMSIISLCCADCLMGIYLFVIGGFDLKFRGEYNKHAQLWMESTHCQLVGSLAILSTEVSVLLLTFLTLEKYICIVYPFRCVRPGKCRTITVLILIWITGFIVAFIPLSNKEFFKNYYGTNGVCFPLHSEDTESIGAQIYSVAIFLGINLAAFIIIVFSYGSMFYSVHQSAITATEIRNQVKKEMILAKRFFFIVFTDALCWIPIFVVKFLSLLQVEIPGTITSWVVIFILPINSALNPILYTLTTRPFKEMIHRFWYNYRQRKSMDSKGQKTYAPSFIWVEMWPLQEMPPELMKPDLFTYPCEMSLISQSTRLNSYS
#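 HEK293 cells stably expressing RXFP1, treated 30 min at 37C with compounds plus PDE4 inhibitor Ro 20174; cAMP measured by HTRF TR-FRET. Normalized to buffer and 29 nM porcine relaxin; EC50 by Hill fit.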
# RXFP1 antag: blocks the human relaxin receptor RXFP1. 350,000 tested, 0.59% active. activity change, negative = inhibition, % at 57.5 µM. Q9HBX9. HEK293-RXFP1, relaxin-stimulated cAMP HTRF, 30 min; hits give low values;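 active = activity change of -60% or lower, but not beyond a set lower limit; inconclusive = change between -60% and -40%, or beyond the set limit; inactive = change above -40%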
# gsp antag: gsp mutant antagonism; 340,000 tested, 0.4% active; gsp-mutant cells, cAMP HTRF, 30 min; Potency, µM (top dose mostly 76.9 µM), hits mostly inhibitors; calls by dose curve; cell line not stated here;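 also: intracellular cAMP measured with PDE inhibitor Ro 20-1724 present during compound exposure; nearly all actives have a fitted effect of over 65% in size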
#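 HTRF cAMP read-out (cAMP-d2 plus anti-cAMP antibody-K in lysis buffer, 30 min RT). Before lysis, cells are exposed to compounds with […] for 30 min at 37C in DPBS containing Ca/Mg, BSA and Tween 20.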
# gsp ag: agonists of gsp mutant (McCune-Albright syndrome); gsp mutant cells, cAMP HTRF, 30 min; Potency, µM (highest dose often 76.9 µM), usual class: activators; 340,000 tested, 0.13% active; active = well fitted activation curve with a large enough effect; inconclusive = small, poorly fitted or top-dose-only effect, or another doubt; inactive = no such curve, though single readings can be large or run the other way; cell line not stated here;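 also: phosphodiesterase inhibitor Ro 20-1724 added with compounds to block cAMP breakdown; nearly all actives have a fitted effect of over 60% in size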
#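 Cells stably selected in G418 were plated at 2000/well, grown 16-24 hr, then given compounds in DMSO with the PDE inhibitor […] (300 uM solution added) for 30 min at 37C; cAMP was read by HTRF.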
# Hits are given with their value; 0 = inactive; ? = inconclusive; - = no result given; + = active, no number; [ ] = another dose, or the depositor's remark.
SMILES,RXFP1 ag,RXFP1 antag,gsp antag,gsp ag
Cc1ccc(C2=Nc3ccccc3N(CC(=O)Nc3cccc(F)c3)C(=O)C2)cc1C,0,0,-,-
CCOC(=O)c1sc(NC(=O)c2ccc(Br)o2)cc1C,0,-63,0,0
Cc1c(C(=O)Nc2ccc(Cl)cc2)c2ccccn2c1CCc1ccncc1,0,0,0,?
CCCC(=O)NC(c1cccs1)c1cc([N+](=O)[O-])c2cccnc2c1O (configuration not stated),0,-66.0,0,0[15.4 µM]
CNC(=S)N(Cc1ccco1)Cc1cc2cc(OC)ccc2[nH]c1=O,0,0,-,0[15.4 µM]
CCCCN1C(=O)C2C(c3ccc(OC)cc3O)NC(CC(C)C)(C(=O)O)C2C1=O (configuration not stated),0,-,8.9µM,0
CSC1=NSC2=NC(=O)/C(=C\c3ccc(OC(=O)c4ccco4)cc3)C(=N)N12,0,?,?,0[15.4 µM]
O=C(Nc1cc(S(=O)(=O)N2CCOCC2)ccc1O)c1ccc(S(=O)(=O)N2CCCCC2)cc1,-,0,8.9µM,0
COc1ccc(C2=NOC(Cn3nc(C(=O)NCc4ccc(C)cc4)cc3-c3ccccc3)C2)cc1 (configuration not stated),0,-,0,0
COc1ccc2cc(CCN3C(=O)c4ccccc4C3=O)c(=O)[nH]c2c1,?,-,0,11µM
O=c1cc(C(F)(F)F)nc(SC/C=C/c2ccccc2)[nH]1,0,-77.5,?,0
CCCN(CCC)C(=O)C(CCC(=O)OCCCN1CCN(CCOC(=O)Cc2c(C)n(C(=O)c3ccc(Cl)cc3)c3ccc(OC)cc23)CC1)NC(=O)c1ccccc1 (configuration not stated),-,0,-,-
Cc1ccc(S(=O)(=O)N(C)CC(=O)Nc2cc(C)ccn2)cc1,0,-83,0,0[15.4 µM]
N[C@H](C(=O)O)c1ccc(O)cc1,-,0,-,-
Cn1c(=O)c([N+](=O)[O-])c(NCCCn2ccnc2)c2ccccc21,0,0,0,0[15.4 µM]
COc1ccc(Cl)cc1NC(=O)C(C)n1c(=O)cc(C(F)(F)F)c2c(C)nn(C)c21 (configuration not stated),0,0,-,-
Fc1ccc(C2CC(c3ccccc3)Nc3ncnn32)cc1 (configuration not stated),0,-,11µM,0
CCC(=O)N1CCc2cc(S(=O)(=O)CCC(=O)Nc3ccc(Cl)c(C(F)(F)F)c3)ccc21,0,-,-,-
Cc1ccc2[nH]c(C)cc(=S)c2c1,20µM,0,-,0[15.4 µM]
COc1ccc(CNC(=O)c2cc3c(=O)n4cccc(C)c4nc3n(CC3CCCO3)c2=N)cc1 (configuration not stated),?,0,0,2.2µM
COc1ccc2c(c1)CCc1c(C(=O)N3CCCc4ccccc43)noc1-2,0,0,40µM,0
COC(=O)c1ccccc1NC(=O)CSc1cc(-c2ccccc2)nc(C)n1,?,0,-,-
COc1ccc(OC)c(C2C(C(=O)c3cc4ccccc4o3)=C(O)C(=O)N2c2cc(C)on2)c1 (configuration not stated),?,-,0,14µM
Cc1ccc(-c2noc(CCC(=O)NCCCN3CCN(c4cccc(Cl)c4)CC3)n2)cc1,0,-64.0,0[15.4 µM],0
CC(C)(C)c1ccc(-c2nc3cc(N)ccc3o2)cc1,0,-83.7,0,0
SMILES,RXFP1 ag,RXFP1 antag,gsp antag,gsp ag
O=C(CCNC(=O)N1CC(=O)Nc2ccccc21)NCc1cccc(Cl)c1,0,-92,0,0
O=C1C=C(N2CCCCCC2)C2(CCCCC2)O1,0,-61,0,0
O=C(c1ccc(CS(=O)Cc2ccc(Cl)cc2)o1)N1CCN(c2ccc(F)cc2)CC1 (configuration not stated),0,0,0,0
Cn1c(CCCOc2ccc(Cl)cc2Cl)nnc1SCC(=O)Nc1cccc(F)c1,0,0,0,0[15.4 µM]
O=C(CCCSc1ccc(Cl)cc1)Nc1cc(S(=O)(=O)N2CCOCC2)ccc1O,0,0,32µM,0
COc1ccc(C(=O)NCC(=O)Nc2ccc(F)cc2)cc1OC,0,0,0,0
O=C(Nc1ccccc1)C1C(c2ccccc2)C1(Cl)Cl (configuration not stated),0,0,0,0[15.4 µM]
Cc1c(C(=O)Nc2cccc(Cl)c2)c2ccccn2c1CCc1ccncc1,0,0,28µM,0[15.4 µM]
CCN(CC)CC(=O)OCC(=O)[C@@]1(O)CC[C@H]2[C@@H]3CCC4=CC(=O)CC[C@]4(C)[C@H]3[C@@H](O)C[C@@]21C,-,0,-,-
Cc1ccc(-n2cc(CNCCCn3cccn3)c(-c3cccc(C)c3)n2)cc1,0,-64,0,0[15.4 µM]
CCOC(=O)C1CCN(c2ncnc3nc[nH]c23)CC1,0,-,0,0
CCCOc1ccc(NC(=O)CC2C(=O)N(CC)C(=S)N2CCCN2CCN(Cc3ccccc3)CC2)cc1 (configuration not stated),0,-65.3,0,0
CN(CCOc1ccc(Cl)cc1)C(=O)c1cc(-c2ccco2)nc2ccccc12,0,-69.6,?,0
CC(Oc1ccc2c3c(c(=O)oc2c1)CCC3)C(=O)NCC1CCC(C(=O)O)CC1 (configuration not stated),0,-,32µM,-
Cc1cccn2c(=O)c(/C=C3\SC(=S)NC3=O)c(NCCCN3CCOCC3)nc12,5µM,0,0,10µM
CC(C)c1ccc(NC(=O)c2cnn(-c3ccccc3)c2NC(=O)c2ccco2)cc1,0,0,39.8µM,?
CCOC(=O)N1CCC(Nc2ccc(Cl)cc2N)CC1,-,0,-,-
Cc1cccc(C)c1NC(=O)c1cc(S(N)(=O)=O)c(Cl)cc1O,-,0,-,-
COc1ccccc1CNS(=O)(=O)c1ccc2c(c1)NC(=O)CC(=O)N2,0,0,-,-
CCOC(=O)c1cnc2ccc(OCC)cc2c1NCc1ccccc1OC,0,0,32µM,0[15.4 µM]
N=c1c2c(-c3ccccc3)c(-c3ccccc3)n(Cc3ccco3)c2ncn1Cc1ccco1,0,-102.3,0,0
CCc1cccc(NC(=O)c2cccc3c2C(=O)N(CC2CCCO2)C3)c1 (configuration not stated),0,0,35.5µM,0
CCN(CC)C(=O)CSc1ncnc2sc(-c3ccccc3)cc12,0,0,39.8µM,0
CC(C)Cc1cc(C(=O)Nc2sc3c(c2C#N)CCC3)no1,0,-66,0,?
CCN(CC)Cc1c(NC(=O)c2ccc(OC)cc2)sc2c1CCCC2,0,0,-,-
SMILES,RXFP1 ag,RXFP1 antag,gsp antag,gsp ag
O=C(Nc1ccc(Cl)cn1)C1C(c2ccccc2)C1(Cl)Cl (configuration not stated),0,-98.2,0,0[15.4 µM]
CCc1ccc(Nc2cc(C)nc3nc(Cc4ccc(Cl)cc4)nn23)cc1,0,-,-,-
COC(=O)c1ccccc1N=Nc1c(N)[nH][nH]c1=O,0,?,40µM,0
CCOC(=O)N1CCN(c2ncnc3nc[nH]c23)CC1,0,-,0,20µM
O=C1C=C(O)c2cccc3cccc1c23,18µM,0,0,?
COc1ccc(CC(=O)NCc2ccc3c(c2)CCN3C(=O)c2cccc(C)c2)cc1,0,-97,-,-
COc1ccccc1N1CCN(C(=O)c2c(C)oc3ncn(C)c(=O)c23)CC1,0,-,-,-
CCOc1ccc(/C=N/NC(=O)c2cc3ccccc3cc2OC)cc1,0,0,28µM,0
Fc1ccccc1N=C1NN=C(c2ccccc2)CS1,0,0,0,0[15.4 µM]
CCc1ccc2n(-c3ccc(OC)cc3)c([S-])c(C(=O)Nc3cc(C)cc(C)c3)[n+]2c1,5µM,0,0,0[15.4 µM]
